# Bioassay records (PubChem BioAssay)
# Sampled rows, rich in hits. Any-hit rate of the full collection: about 10%.
# HEK293 tox – Cytotoxic Profiling in HEK 293 Cell Line of Diverse Libraries Using Quantitative High-Throughput Screening. Potency, µM (top dose mostly 115 µM), most hits filed as inhibitors. 6.6% of 94,000 active. HEK 293 viability, ATP luminescence (CellTiter-Glo), 48-72 h; note: nearly all actives have a fitted effect of over 60% in size
#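 HEK 293 cells at 250 cells/well were exposed to compounds by pintool transfer for 48 or 72 hr at 37 degree Celsius, 5% CO2. Viability was read as ATP-coupled luminescence with CellTiter-Glo after 10 min at room temperature.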
# 3T3 cytotox – Cytotoxic Profiling in NIH 3T3 Cell Line of Diverse Libraries Using Quantitative High-Throughput Screening. AID 1345082, 2018. Potency, µM (top dose mostly 96.7 µM), actives largely listed as inhibitors. 4.3% of 94,000 active. NIH 3T3 viability, CellTiter-Glo ATP luminescence, 48-72 h; note: nearly all actives have a fitted effect of over 55% in size
#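 Cytotoxicity was measured by CellTiter-Glo ATP luminescence after 48 or 72 h compound exposure at 37 °C. Mouse NIH 3T3 fibroblasts were seeded at 400 cells/well and dosed by 23 nL pin transfer.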
# GPT2 inh – Primary qHTS assay for inhibitors of Glutamate pyruvate transaminase 2 (GPT2) | 0.25% of 100,000 active | AID 1671188, 2021 | Recombinant GPT2, coupled pyruvate oxidase/HRP Amplex Red fluorescence | Potency, µM (top dose mostly 57.7 µM), hits mostly inhibitors; note: nearly all actives have a fitted effect of over 60% in size
#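 Inhibition is scored from Amplex Red fluorescence generated when pyruvate oxidase and HRP act on pyruvate released by GPT2. Reactions contain 10ng/uL enzyme, 250uM a-KG and 2mM L-alanine and run 30 min at room temperature.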
# Luciferase inh – Firefly luciferase inhibition profiling of diverse chemical library using quantitative high-throughput screening. Luciferin 4-monooxygenase (Photinus pyralis), P08659. purified P. pyralis luciferase, luminescence, biochemical. Potency, µM (top dose mostly 115 µM), actives largely listed as inhibitors. 2.5% of 76,000 active; note: nearly all actives have a fitted effect of over 65% in size
# Target sequence (P08659 whole entry, looked up): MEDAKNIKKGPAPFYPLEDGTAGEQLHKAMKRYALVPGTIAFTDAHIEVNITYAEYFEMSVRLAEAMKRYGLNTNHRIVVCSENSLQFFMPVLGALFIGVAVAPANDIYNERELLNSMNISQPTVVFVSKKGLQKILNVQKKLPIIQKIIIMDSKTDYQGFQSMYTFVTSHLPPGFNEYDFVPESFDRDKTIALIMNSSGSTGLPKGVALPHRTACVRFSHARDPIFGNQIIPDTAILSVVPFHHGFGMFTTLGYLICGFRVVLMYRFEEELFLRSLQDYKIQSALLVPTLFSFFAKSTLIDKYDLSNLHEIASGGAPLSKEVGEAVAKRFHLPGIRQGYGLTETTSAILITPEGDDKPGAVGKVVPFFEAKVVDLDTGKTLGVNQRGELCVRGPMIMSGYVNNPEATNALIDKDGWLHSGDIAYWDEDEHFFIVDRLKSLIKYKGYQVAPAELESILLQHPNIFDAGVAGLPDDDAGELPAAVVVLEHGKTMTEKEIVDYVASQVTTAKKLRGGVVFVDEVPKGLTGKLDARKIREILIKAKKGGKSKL
#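 Purified 10nM P. pyralis luciferase with 10uM D-luciferin and 10uM ATP in 50mM Tris acetate pH 7.5, 10mM Mg acetate, 0.01% Tween-20, 0.05% BSA. qHTS titration; luminescence read by CCD imager.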
# hNpr1 antagonist – Natriuretic polypeptide receptor (hNpr1) antagonism - Primary qHTS | Atrial natriuretic peptide receptor 1 (Homo sapiens), P16066 | HEK293 hNpr1 GloSensor cGMP, ANP-stimulated luminescence | Potency, µM (series often up to 46.3 µM), hits mostly inhibitors | 1.6% of 76,000 active | AID 1347048, 2019; calls by dose curve; note: nearly all actives have a fitted effect of over 60% in size
#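 Compound pre-incubated 30 min at room temperature on GloSensor-loaded HEK293 cells stably carrying hNpr1 and the pGS-40F cGMP biosensor. Stimulation uses hNppA at 0.1 nM final; luminescence is taken at baseline and 20 min post-agonist.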
# NPR1 antag cnf – Natriuretic polypeptide receptor (hNpr1) antagonism - Confirmation; 76% of 1,400 active; Potency, µM (highest dose often 57.6 µM), usual class: inhibitors; shares compounds with hNpr1 antagonist; HEK293 hNpr1 cGMP GloSensor luminescence, ANP-stimulated; AID 1347044, 2019; calls by dose curve; note: nearly all actives have a fitted effect of over 70% in size
# Npr2 selectivity – Natriuretic polypeptide receptor (hNpr2) antagonism - Subtype selectivity assay | shares compounds with hNpr1 antagonist | HEK293 hNpr2 GloSensor cGMP luminescence, CNP-stimulated | Potency, µM (doses to about 57.6 µM), hits mostly inhibitors | 67% of 1,400 active | AID 1347046, 2019; calls by dose curve; note: nearly all actives have a fitted effect of over 70% in size
# FLuc counter – Natriuretic polypeptide receptor (hNpr1) antagonism - Confirmation firefly luciferase (FLuc) inhibition counterscreen | shares compounds with hNpr1 antagonist | purified FLuc enzyme, luminescence, Km substrate | Potency, µM (titrated, usually from 57.6 µM), usual class: inhibitors | 0.7% of 1,400 active | AID 1347047, 2019; note: series mostly up to about 58 µM
# GloSensor ctrl – Natriuretic polypeptide receptor (hNpr1) antagonism - Counterscreen GloSensor control cell line; shares compounds with hNpr1 antagonist; HEK293 GloSensor cGMP, SNP-stimulated, luminescence; Potency, µM (titrated, usually from 57.6 µM), most hits filed as inhibitors; AID 1347051, 2019; 69% of 1,400 active; calls by dose curve; note: nearly all actives have a fitted effect of over 70% in size
# Numbers stand for hits; - = inactive; ? = inconclusive; . = not tested or not shown. Unless noted, calls come from the whole dose curve; as a rule, active = well fitted curve in the direction sought with a large enough effect; inconclusive = small, poorly fitted or top-dose-only effect, or another doubt; inactive = no such curve, though single readings can be large; an effect the other way counts as inactive or inconclusive.
SMILES,HEK293 tox,3T3 cytotox,GPT2 inh,Luciferase inh,hNpr1 antagonist,NPR1 antag cnf,Npr2 selectivity,FLuc counter,GloSensor ctrl
O=C1NCC2(CCCN(C(=O)CCc3nc4ccccc4[nH]c3=O)C2)O1 (centres undefined),-,-,-,-,-,.,.,.,.
O=c1n(-c2ccncc2)nc2n1CCN(Cc1ccc(C(F)(F)F)cc1)C2,13µM,?,-,-,16µM,15µM,17µM,-,12µM
COC(=O)c1cccc(C(=O)N2CCC(Cc3nc(-c4ccc(OC)cc4)no3)CC2)c1,56µM,?,-,-,6.3µM,6.9µM,8.6µM,-,5.4µM
CN(C)c1ccc(C(=O)N[C@H]2CO[C@H]3[C@@H]2OC[C@@H]3n2nnnc2Oc2cccc(N(C)C)c2)cc1,?,-,-,-,11µM,14µM,15µM,-,12µM
c1ccc(CNC[C@H]2COCc3nc4ccccc4n32)cc1,?,?,-,-,22µM,35µM,31µM,-,28µM
O=S(=O)(c1cccc(F)c1)N1CCC2(CC1)CC(Cc1nc(C3CC3)no1)CCO2 (centres undefined),44.7µM,?,-,-,11.2µM,24.3µM,24.3µM,-,21.7µM
O=C1Nc2ccc(-c3ccccc3F)cc2C(=O)N2C[C@H](O)C[C@@H]12,-,-,-,-,-,.,.,.,.
Cc1ccc(-c2ncc(NC(=O)c3ccc(F)c(F)c3)cn2)cc1,-,-,-,-,-,.,.,.,.
CN(C)c1cccc(Oc2nnnn2[C@H]2CO[C@H]3[C@@H]2OC[C@@H]3NC(=O)c2ccccc2)c1,?,-,-,-,13µM,?,?,-,?
COc1cccc(CNC(=O)C2CCN(c3cc(C(F)(F)F)ncn3)CC2)c1,-,-,-,-,?,?,?,-,?
COc1cccc(-c2noc(CC3CCN(C(=O)c4ccc(C)cc4C)CC3)n2)c1,35µM,?,-,-,11µM,11µM,11µM,-,9.7µM
CC(=O)N1CCCC(C(=O)N2CCC3(CC2)CC(=O)Nc2ccccc2O3)C1 (centres undefined),-,-,-,.,.,.,.,.,.
CCN1C(=O)CCN(C(=O)NC(C)C)CC12CCOCC2,-,-,-,-,-,.,.,.,.
CN(C)c1cccc(C(=O)N2CCNc3cnc(Nc4cccc(C(F)(F)F)c4)nc3C2)c1,?,?,-,-,16µM,22µM,24µM,-,19µM
Cc1cccc(CN2CCNc3cc(Nc4cccnc4)ncc3C2)c1,?,?,-,-,-,.,.,.,.
COc1ccc(C2Cn3nnc(C(=O)N4CCN(C(=O)Cc5ccc(Cl)cc5)CC4)c3CO2)cc1 (centres undefined),-,-,-,-,?,19.3µM,?,-,21.7µM
O=C(Nc1cccc(F)c1)C1CCN(c2cc(C(F)(F)F)ncn2)CC1,?,?,?,-,11.2µM,21.7µM,?,-,19.3µM
COc1ccc(C(=O)Nc2ccc(-c3noc([C@@H]4CCCN4CC4CCCCC4)n3)cn2)cc1,45µM,?,-,-,10µM,6.9µM,12µM,-,12µM
Cn1nccc1CN1CCn2c(nn(-c3ccc(C(F)(F)F)cc3)c2=O)C1,?,?,-,.,.,?,?,-,?
CC(C)(C)C(=O)N[C@@H](Cn1ccc(=O)[nH]c1=O)C(=O)O,-,-,-,-,-,.,.,.,.
CC(C)N1C[C@H](O)C[C@H]1c1nnc2n1CCN(C(=O)c1ccoc1)C2,?,-,-,-,-,.,.,.,.
COc1cccc(NC(=O)c2cnc3c(c2)N(C(=O)Cc2ccc(C(C)C)cc2)CCC3)c1,22µM,?,-,-,11µM,19µM,19µM,-,17µM
COc1cccc(Nc2cc3c(cn2)CN(Cc2ccncc2)CCN3)c1,?,?,-,?,-,.,.,.,.
COc1ccc(-c2noc(CC3CCN(C(=O)c4ccc(OC)nc4)CC3)n2)cc1,?,?,-,-,7.1µM,5.4µM,6.1µM,-,5.4µM
Cc1nn2c(c1-c1ccccc1Oc1ccccc1)N(C(=O)Cc1cccc(F)c1)CCC2,?,40µM,?,-,?,?,?,-,-
SMILES,HEK293 tox,3T3 cytotox,GPT2 inh,Luciferase inh,hNpr1 antagonist,NPR1 antag cnf,Npr2 selectivity,FLuc counter,GloSensor ctrl
CN(Cc1cccnc1)c1ccc2ncc(Nc3ccc(C(F)(F)F)cc3)n2n1,44.7µM,?,-,-,25.1µM,22.2µM,31.4µM,-,22.2µM
COc1ccc(C(=O)N2CCN(C(=O)c3nnn4c3COC(c3ccc(Cl)cc3)C4)CC2)c(C)c1 (centres undefined),?,?,-,-,10µM,19.3µM,19.3µM,-,13.7µM
COc1ccc(-c2ccnc(N[C@H]3CO[C@H]4[C@@H]3OC[C@H]4OC(=O)Nc3ccc(C(C)=O)cc3)n2)cc1,?,-,-,-,10µM,10.9µM,15.3µM,-,9.68µM
COc1ccccc1CC(=O)N1CCN(C(=O)c2nnn3c2COC(c2ccc(Cl)cc2)C3)CC1 (centres undefined),?,?,-,-,10µM,12.2µM,15.3µM,-,10.9µM
CCCN(C)c1nccnc1OC1CCN(C(=O)c2c(F)cccc2F)C1 (centres undefined),?,?,-,?,-,.,.,.,.
COc1cc(NC(=O)c2cc3n(n2)CC(c2ccc(Br)cc2)OC3)cc(OC)c1OC (centres undefined),?,?,-,-,?,?,-,-,-
N#Cc1cccc(-c2ccnc(N[C@H]3CO[C@H]4[C@@H]3OC[C@H]4OC(=O)Nc3ccc(Oc4ccccc4)cc3)n2)c1,?,?,-,-,?,?,-,-,?
O=C(N1CCC(c2ccccc2)CC1)C1(c2ccc(Cl)cc2)CCOCC1,?,?,-,.,.,?,?,-,-
